# Source: PubChem BioAssay (several laboratories)
# Mcl1-Noxa inh – Mcl-1/Noxa binding inhibitors, primary screen, biochemical, TR-FRET, 1536-well. Induced myeloid leukemia cell differentiation protein Mcl-1 (Homo sapiens), Q07820. 220,000 compounds, 1.5% hits. AID 1022, 2008. TR-FRET Mcl-1/Noxa peptide binding, 2 h. inhibition, % at 21.7 µM;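 active means compounds that cut the protein-peptide binding signal by more than 50% relative to plate controls in a single-dose test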;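 further: His-tagged Mcl-1 with rhodamine Noxa BH3 peptide and terbium anti-His antibody; 0% = Mcl-1 plus Noxa peptide wells and 100% = peptide-only wells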
# Target sequence (Q07820 whole entry, looked up): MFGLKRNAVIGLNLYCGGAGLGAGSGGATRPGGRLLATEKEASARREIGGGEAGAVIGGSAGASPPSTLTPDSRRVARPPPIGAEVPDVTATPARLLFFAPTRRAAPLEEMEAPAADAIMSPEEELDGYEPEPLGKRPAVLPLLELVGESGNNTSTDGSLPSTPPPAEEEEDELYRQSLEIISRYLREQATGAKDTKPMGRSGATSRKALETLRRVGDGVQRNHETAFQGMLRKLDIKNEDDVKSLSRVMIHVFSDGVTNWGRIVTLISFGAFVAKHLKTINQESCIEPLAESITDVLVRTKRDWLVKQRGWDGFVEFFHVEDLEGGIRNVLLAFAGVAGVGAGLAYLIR
# Bim-Mcl-1 – inhibitors of Bim peptide binding to Mcl-1, primary screen, biochemical, bead-based flow cytometry, multiplex. 190,000 compounds, 0.1% hits. AID 1009, 2008. Bim peptide-Mcl-1 binding. Induced myeloid leukemia cell differentiation protein Mcl-1 (Homo sapiens), Q07820. inhibition, % at 10 µM; in the data active means inhibition above about 40%;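 further: 0% = no compound tracer wells and 100% = peptide blocker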
# 14-3-3 Bad PPI – inhibitors of 14-3-3 zeta/Bad binding, primary screen, biochemical, TR-FRET, bovine 14-3-3 zeta; 14-3-3 protein zeta/delta (Bos taurus), P63103; TR-FRET 14-3-3zeta/Dy647-pBad peptide displacement, 1 h; inhibition, % at 21.7 µM; 220,000 compounds, 0.71% hits; AID 781, 2007;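 active means inhibition above about 70%, limit read from the data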;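 further: 0% = full 14-3-3 plus peptide FRET controls and 100% = background without 14-3-3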
# Target sequence (P63103 whole entry, looked up): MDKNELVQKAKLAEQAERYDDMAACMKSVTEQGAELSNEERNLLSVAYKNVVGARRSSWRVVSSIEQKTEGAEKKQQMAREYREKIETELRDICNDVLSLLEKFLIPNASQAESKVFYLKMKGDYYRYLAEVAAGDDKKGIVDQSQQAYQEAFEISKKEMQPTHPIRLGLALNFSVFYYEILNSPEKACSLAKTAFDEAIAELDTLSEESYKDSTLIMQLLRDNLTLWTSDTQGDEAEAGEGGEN
# MCL1-BIM inh – inhibitors of MCL1 binding to BIM-BH3, primary screen, biochemical, fluorescence polarization. GST-MCL1 / FITC-Bim-BH3 fluorescence polarization. inhibition, % at 10.9 µM. Induced myeloid leukemia cell differentiation protein Mcl-1 (Homo sapiens), Q07820. 320,000 compounds, 0.68% hits;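 active means inhibition above the mean inhibition of all tested compounds plus 3 SD, set per campaign, cut at about 40% in these data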;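 further: 0% = DMSO wells and 100% = unlabeled Bim-BH3 peptide control; higher means more loss of mP so more displacement of Bim peptide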
# eIF4E-4G inh – eIF4E–eIF4G protein interaction inhibitors, primary screen, biochemical, uHTS, TR-FRET, eIF4GI fragment; 220,000 compounds, 0.37% hits; TR-FRET eIF4E-eIF4GI(517-606) binding, 2 h; inhibition, % at 21.7 µM;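 active means inhibition above about 30%, limit read from the data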;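 further: 0% = full FRET control wells and 100% = background wells lacking eIF4GI fragment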
# Mcl1-Bid inh – Mcl-1/Bid binding inhibitors, primary screen, biochemical, TR-FRET, 1536-well. 220,000 compounds, 0.97% hits. inhibition, % at 21.7 µM. Induced myeloid leukemia cell differentiation protein Mcl-1 (Homo sapiens), Q07820. TR-FRET Mcl-1/Bid-Dy647 peptide binding;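 active means compounds that cut the binding signal by more than half at the single screening dose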;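 further: His-tagged Mcl-1 with europium anti-His antibody binding Bid BH3 peptide; 0% = Mcl-1 plus peptide wells and 100% = peptide-only wells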
# * marks the source's active call; other numbers are inactive results; · = no result given; [ ] = another dose, or the depositor's remark. A selection: hits, their analogues and other compounds. The true share with any hit is near 2.6%.
SMILES,Mcl1-Noxa inh,Bim-Mcl-1,14-3-3 Bad PPI,MCL1-BIM inh,eIF4E-4G inh,Mcl1-Bid inh
CC(NC(=O)C1CC1)C(c1cccs1)N1CCN(c2ccccc2)CC1 (configuration not stated),23,-4,26,8,0,-16
O=C(CCC(=O)c1ccc(Oc2ccccc2)cc1)Nc1cccc(Cl)c1,7,-9,1,-7,6,98*
COc1ccccc1CNC(=O)c1cnccn1,68*,2,-5,18,-5,-53
Cc1nn(Cc2ccccc2)c(C)c1NC(=O)CSc1nc(C2CC2)nc2c1cnn2-c1ccccc1,3,0,41,3,-33,63*
O=C(Nc1ccc([N+](=O)[O-])cc1Cl)c1cc(Cl)ccc1O,·,·,·,3,·,·
CN1CCc2c(sc(NC(=O)c3ccc(S(=O)(=O)N4CCc5ccccc54)cc3)c2C(N)=O)C1,52*,·,49,-27,-18,28
Cc1cc(C)c(O)c(NC(=S)NC(=O)Cc2ccccc2)c1,·,·,·,12,·,·
COCCCNc1nc(CC(C)C)nc2c1nnn2Cc1ccccc1,·,·,·,7,·,·
CCCCNC(=O)Nc1nnc(-c2ccccc2)o1,10,2,1,8,-3,59*
COc1cccc(C(C(=O)NCc2ccccc2)N(C(=O)c2csnn2)C2CC2)c1 (configuration not stated),·,·,·,22,·,·
Cc1cccc(NC(=O)NNC(=O)CCc2ccccc2)c1,·,·,·,5,·,·
O=C1C2CC=C(Cl)CC2C(=O)N1CCc1ccccc1 (configuration not stated),37,0,-11,41*,-6,-7
Cc1ccc(C)[n+](CC(=O)c2ccc(-c3ccccc3)cc2)c1,11,2,-1,-6,0,-9
O=C1C(=Cc2cccn2-c2ccccc2)C(=O)c2ccccc21,102*,4,82*[fluorescence artefact?],42*,-10,73*
c1csc(-c2nn3c(Cn4cnc5ccccc54)nnc3s2)c1,-12,-3,7,11,33*,8
CCNC(=O)C1=C(O)c2sccc2N(C)S1(=O)=O,6,-3,-6,7,37*,6
CCC(=O)NC1=C(Cl)C(=O)C(NC(=O)CC)=C(Cl)C1=O,92*,·,26,·,8,-184
CCSc1nnc(-c2ccccc2N=Cc2c(C)[nH]n(-c3ccccc3)c2=O)c(=O)[nH]1,14,1,7,13,3,5
C=CCn1c(=O)/c(=C2/SC(C)=C(C)N2CC)s/c1=C1/C(=O)N(CC)C(=S)N1c1ccccc1,29,-4,-5,-5,0,59*
COc1cccc(NC(=O)c2cc(-c3ccc(C)o3)nc3ccccc23)c1,·,·,·,0,·,·
CCCCN(C(=O)C(C)Oc1ccc(Br)cc1)c1c(N)n(Cc2ccccc2)c(=O)[nH]c1=O (configuration not stated),·,·,·,-18,·,·
CC1CCCCC12NC(=O)N(CC(=O)OCC(=O)N(C)C1CCCCC1)C2=O (configuration not stated),·,·,·,-1,·,·
Cc1nn(-c2ccccc2)c(C)c1/C=N/NC(=O)CSc1nc2ccccc2c(=O)n1-c1ccc(Br)cc1,6,0,7,2,-17,11
CCOC(=O)C1=C(c2ccccc2)NC(=O)NC1c1ccc(OC)cc1 (configuration not stated),27,2,4,-11,-2,1
COc1cc(CNCc2ccncc2)cc(Br)c1OCc1ccccc1F,36,0,83*,11,13,55*
SMILES,Mcl1-Noxa inh,Bim-Mcl-1,14-3-3 Bad PPI,MCL1-BIM inh,eIF4E-4G inh,Mcl1-Bid inh
C=CC(c1ccccc1)C(C(=O)c1ccccc1)N(C)C (configuration not stated),-9,-1,-5,·,0,82*
Cc1c(Nc2nc(-c3cccc([N+](=O)[O-])c3)cs2)c(=O)n(-c2ccccc2)n1C,0,-1,88*,3,-4,-56
Cc1ccc(/C=N/Nc2cccc3cccnc23)c(O)c1,19,-6,12,8,3,-37
Cn1cc(S(=O)(=O)Nc2ccc3c(c2)OCCO3)cn1,-2,-2,89*,10,2,-21
CC(C)Cc1nc2ccccc2n1CCc1ccccc1,12,-1,-1,13,6,9
CC(=O)Nc1cccc(NC(=O)Nc2ccc(C(C)=O)cc2)c1,10,0,7,3,4,94*
O=C(O)c1ccc(Nc2nc(-c3cccnc3)cs2)cc1O,·,·,·,18,·,·
Fc1ccc(NC(=S)N/N=C/c2cccc(Br)c2)c(F)c1,-1,-2,-11,3,-2,97*
N#C/C(=C\c1ccc(OC(=O)c2ccc(Cl)s2)cc1)c1nc2ccccc2[nH]1,19,6,31,-12,23,-10
COc1ccc(S(=O)(=O)NCC(c2ccc3c(c2)OCO3)N2CCOCC2)cc1 (configuration not stated),·,·,·,4,·,·
CCOC(=O)C1=C(Cc2ccc(F)cc2)C(=O)c2ccccc2C1=O,46,0,-3,41*,8,-4
CCCC[n+]1ccc(-c2nc3ccc([N+](=O)[O-])cc3[nH]2)cc1,14,-3,17,-1,11,-4
CC1=CC2=NC(=O)CC(C)(C(=O)N(CC(=O)NC3CCCC3)c3cc(C)cc(C)c3)N2C=C1 (configuration not stated),-1,0,1,1,35*,-19
COc1cccc(Nc2nc(NCC3CCCO3)c3ccccc3n2)c1 (configuration not stated),41,2,51,-4,11,92*
COC(=O)c1cc(-c2ccc(C)o2)nc2ccccc12,78*,0,5,24,-1,2
CCN(CC)S(=O)(=O)c1ccc2c(c1)nc(CCC(=O)Nc1ccccc1Cc1ccccc1)n2CC,-6,-1,3,3,-3,-4
Nc1c(S(=O)(=O)c2cccc(Cl)c2)c2nc3ccccc3nc2n1/N=C/c1ccc(O)c(O)c1,64*,13,12,13,7,-12
Cc1ccc(NC(=S)NNc2ccc(C(=O)O)cc2[N+](=O)[O-])cc1C,·,·,·,6,·,·
O=S(=O)(Nc1ccc2c(c1)OCCO2)c1cccc2nsnc12,26,-1,-10,0,9,61*
Cc1ccc(C)c(N2CCN(C(=O)c3cc4ccccn4n3)CC2)c1,-2,-4,-7,44*,-5,-9
COc1cccc(/C=N/NC(=O)C(=O)N2CCCCCC2)c1O,·,·,·,8,·,·
COc1ccc(N2CCN(C(=O)CSc3ccccc3)CC2)cc1,10,-4,44,10,-1,-13
Cc1c(Br)cc(C(=O)O)c(C)c1C,20,0,12,8,7,12
